From PubChem BioAssay
POLH inh: inhibitors of human DNA polymerase eta; Q9Y253; recombinant Pol eta, fluorescent DNA replication assay; Potency, µM (top dose mostly 114 µM), without a hit: top-dose activity change, negative = inhibition, usual class: inhibitors; 390,000 compounds, 1.2% hits; note: % is set by controls: 0 for no effect and ±100 for the full control effect
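Pol eta (10 nM) was preincubated with compounds for 15 min at room temperature, after which fluorescent replication substrate (50 nM final) was added to start the reaction. Fluorescence was read kinetically at 0 and 10 min.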
POLI inh: inhibitors of human DNA polymerase iota; Q9UNA4; Pol iota fluorescent replication assay, 10 min; Potency, µM (doses to about 115 µM), for inactives: at the highest dose activity, negative = inhibition, most hits filed as inhibitors; 390,000 compounds, 1% hits; AID 588590
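Pol iota at 10 nM preincubated 15 min with compounds at room temperature; reaction started with fluorescent substrate, 50 nM final. Fluorescence read kinetically at 0 and 10 min; buffer-only wells as negative control.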
WRN helicase inh: WRN helicase (human) inhibition; WRN helicase unwinding, fluorescent forked duplex, kinetic; Potency, µM (series often up to 114 µM), inactives show at the top dose activity change, negative = inhibition, usual class: inhibitors; 360,000 compounds, 0.46% hits; AID 651768; note: % is set by controls: 0 for no effect and ±100 for the full control effect; nearly all actives have a fitted effect of over 55% in size
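Kinetic red-fluorescence monitoring (525/598 nm) tracks WRN helicase activity after 100 nM fluorophore-quencher forked duplex and 2 mM ATP are added to 20 nM enzyme pretreated 15 min at room temperature with compound.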
POLB inh: blocks human DNA polymerase beta activity. P06746. Pol beta primer extension/strand displacement, fluorescence kinetic. Potency, µM (doses to about 114 µM), for inactives: top-dose activity change, negative = inhibition, most hits filed as inhibitors. 340,000 compounds, 1.3% hits; note: % is set by controls: 0 for no effect and ±100 for the full control effect
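Reaction started by 50 nM substrate onto compound-treated Pol beta (10 nM, 15 min preincubation, room temperature); plates read at 0 min and 10 min. Normalized concentration-effect data fitted by four-parameter Hill equation.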
Pol kappa inh: blocks human DNA polymerase kappa activity. Q9UBT6. purified Pol kappa, fluorescent DNA synthesis assay, 10 min. Potency, µM (doses to about 107 µM), inactives show at the highest dose activity, negative = inhibition, usual class: inhibitors. 400,000 compounds, 0.53% hits; note: % is set by controls: 0 for no effect and ±100 for the full control effect
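Pol kappa 10 nM + cpd, 15 min RT; start w/ substrate 50 nM final; fluorescence kinetic read, 0 and 10 min. Neg ctrl: buffer, no enzyme.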
FEN1 inhibitor: human FEN1 inhibition. P39748. Recombinant FEN1 flap cleavage, fluorescence, 15 min. Potency, µM (series often up to 114 µM), without a hit: at the highest dose activity change, negative = inhibition, actives largely listed as inhibitors. 390,000 compounds, 0.35% hits. AID 588795; note: % is set by controls: 0 for no effect and ±100 for the full control effect; nearly all actives have a fitted effect of over 65% in size
Target sequence (P39748 whole entry, looked up): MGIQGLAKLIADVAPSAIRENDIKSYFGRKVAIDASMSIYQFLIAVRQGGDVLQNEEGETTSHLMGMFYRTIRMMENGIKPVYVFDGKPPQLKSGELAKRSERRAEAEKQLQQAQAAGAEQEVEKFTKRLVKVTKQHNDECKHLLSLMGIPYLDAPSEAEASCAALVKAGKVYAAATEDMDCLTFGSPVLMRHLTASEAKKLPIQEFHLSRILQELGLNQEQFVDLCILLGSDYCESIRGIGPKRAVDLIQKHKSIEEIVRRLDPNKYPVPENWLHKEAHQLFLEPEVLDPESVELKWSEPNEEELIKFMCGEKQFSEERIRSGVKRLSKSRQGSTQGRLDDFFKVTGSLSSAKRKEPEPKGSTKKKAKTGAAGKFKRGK
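Reaction started by adding substrate (50 nM final) to 10 nM enzyme after 15 min room-temperature compound preincubation. Reads at 0 and 15 min, with data normalized and fitted to a four-parameter Hill equation.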
The depositor's hits bear a star; ? = inconclusive; . = no result shown; [ ] = another dose, or the depositor's remark. An excerpt weighted towards active compounds, which were near 2.4% of everything screened. Calls come from the whole dose curve; as a rule, active = well fitted curve in the direction sought with a large enough effect; inconclusive = small, poorly fitted or top-dose-only effect, or another doubt; inactive = no such curve, though single readings can be large; an effect the other way counts as inactive or inconclusive. Potency is the fitted concentration of half-maximal effect.

SMILES	POLH inh	POLI inh	WRN helicase inh	POLB inh	Pol kappa inh	FEN1 inhibitor
CCn1c(SCC(=O)NCc2ccco2)nnc1-c1cccs1	0.1%	-7.0%	-19.2%	31.6µM*	-12.1%	0.4%
Cc1c(-n2cc(C(=O)c3cc(F)ccc3O)cc(C#N)c2=O)c(=O)n(-c2ccccc2)n1C	5.7%	73.9%	-23.4%	3.5%	-2.5%	-6.4%
O=C(CCN1CCOCC1)N1CCCC(Nc2ccc(F)cc2)C1 (centres undefined)	-19.1%	53.9%	-7.8%	2.8%	1.7%	-4.9%
Cc1nnc(SCC(=O)Nc2ccc(S(=O)(=O)N3CCCCC3)cc2)s1	-9.1%	12.0%	-9.7%	8.3%	-6.1%	-0.6%
CN(Cc1ccccc1)C(=O)CN1C(=O)c2ccc([N+](=O)[O-])cc2C1=O	-16.3%	11.7%	8.6%	19.6%	-8.2%	-1.6%
Nc1nonc1C(=Nc1ccc(Br)cc1)NO	-13.9%	7.8%	-4.8%	?	-4.8%	-9.6%
COc1cc(/C=C2\C(=O)N(c3ccccc3)N=C2C)ccc1Oc1ccc([N+](=O)[O-])cc1[N+](=O)[O-]	?	2µM*	-33.8%	-18.7%	-22.7%	-16.2%
CCOc1ccc(NC(=O)CSc2nnc(-c3ccccc3)n2N)cc1	?	-1.0%	-21.1%	22.4µM*	-13.8%	-4.7%
O=C(Nc1ccon1)c1sc2cc(Cl)ccc2c1Cl	-12.1%	16.5%	12.3%	37.9%	5.8%	-3.7%
O=C(CSc1nccn1Cc1ccccc1)NCc1ccco1	-13.0%	?	.	28.2µM*	0.1%[60.1 µM]	-0.5%
CCC1=NN2C(=N)/C(=C\c3ccc(SCc4ccco4)o3)C(=O)N=C2S1	15.8µM*	22.4µM*	50.1µM*	12.6µM*	?	-28.7%
Cc1sc2ncnc(NCc3ccco3)c2c1C	?	?	-25.0%[57.1 µM]	44.7µM*	-28.2%	-6.1%
CCCCCC(=O)Nc1cccc(C2=NOC3(C2)C[C@@H](C(N)=O)N(C(=O)c2cc([N+](=O)[O-])cc([N+](=O)[O-])c2)C3)c1 (some centres undefined)	-20.6%	1.4%	-4.1%	-1.9%	-5.1%	-9.1%
COc1ccc(C(=O)Nc2cc3c4c(c2)CC(=O)N4CCC3)cc1	-15.1%	1.9%	-14.8%	.	-6.9%	1.0%
O=C(Cn1cnc2scc(-c3ccccc3)c2c1=O)NCc1ccco1	22.4µM*	56.2µM*	-19.2%	28.2µM*	?	5.0%
COc1cc(C)c(Cl)cc1S(=O)(=O)n1cnc2ccccc21	-12.5%	9.5%	-10.5%	89.1µM*	-18.6%	-2.1%
COc1cc2c(C(=O)N3CCN(c4cccc(C(F)(F)F)c4)CC3)cn(CC(C)C)c(=O)c2cc1OC	-20.9%	89.1µM*	.	-5.5%	-12.6%[60.1 µM]	-23.2%
CSc1c(C#N)c(N)c(C#N)c2c1COC(C)(C)C2	-12.8%	-9.1%[58.9 µM]	-8.3%	-2.3%	-1.6%	-1.7%
O=C1c2cc(F)ccc2OC2(CCNCC2)C12CC(c1ccccc1)=NO2 (centres undefined)	-10.1%	9.0%	-2.9%	3.1%	-23.6%	13.5%
CN(C)c1ccc(C=O)c(Cl)c1	.	7.6%	.	.	-9.9%	-16.3%
COc1ccc(/C=N\NC(=O)c2cc(O)c(O)c(O)c2)cc1CN1CCN(c2ccc(F)cc2)CC1	?	-21.7%	-1.8%	?	?	14.1µM*
Cc1ccc(/C=C/C(=O)N2CCN(S(=O)(=O)c3cccs3)CC2)o1	-3.0%	23.4%	-7.3%	1.5%	-3.2%	-4.7%
CC(=O)N1CCc2cc(S(=O)(=O)NC(C(=O)NC(C)c3ccccc3)C(C)C)ccc21 (centres undefined)	-4.1%	39.9%	10.7%	-23.0%	-1.7%	-0.8%
COc1ccccc1NC(=O)CSc1nc2ncccc2[nH]1	-8.2%	28.0%	1.2%	35.5µM*	-7.2%	7.5%
CCc1ccc(NC(=O)C2CCN(S(=O)(=O)c3ccc4c(c3)NC(=O)C(C)S4)CC2)cc1 (centres undefined)	0.3%	79.4µM*	-33.3%	?	-18.8%	-15.0%
SMILES	POLH inh	POLI inh	WRN helicase inh	POLB inh	Pol kappa inh	FEN1 inhibitor
O=C(Oc1ccc2ccc(=O)oc2c1)c1ccc([N+](=O)[O-])cc1	-14.4%	41.2%	7.2%	13.8%	3.1%	16.4%
O=C(O)c1ccccc1N/N=C/C1=C(N2CCOCC2)C(=C\c2ccccc2)/CC1	44.7µM*	14.1µM*	?	?	?	-1.3%
COc1cc(C(=O)OCC(=O)NC2CCS(=O)(=O)C2)c([N+](=O)[O-])cc1OC (centres undefined)	-2.9%	124.4%	1.3%	21.8%	2.4%	-1.1%
Cc1ccc(S(=O)(=O)/N=C2\C=C(NS(=O)(=O)c3ccccc3)C(=O)c3ccccc32)cc1	?	?	?	.	-12.7%	?
CCOc1cc(/C=C(\C#N)C(=O)Nc2cccc(C(=O)O)c2)cc(Br)c1OC(=O)c1ccc(OC)cc1	79.4µM*	?	?	15.8µM*	?	-28.9%
Cc1ccc(-n2c3nc(=O)[nH]c(=O)c-3cc3cc([N+](=O)[O-])ccc32)cc1	44.7µM*	?	?	48.6%	-3.9%	-7.1%
CCCCn1c(SCC(=O)c2ccc(O)c(O)c2)nc2ccsc2c1=O	8.91µM*	?	?	?	-22.0%	7.2%
CC(C)(C)c1cc(-c2csc(Nc3ccccc3)[n+]2Cc2ccc(C(=O)O)cc2)cc(C(C)(C)C)c1O	31.6µM*	?	?	-17.6%	0.2%	?
Cc1ccc(S(=O)(=O)NN2C(=O)/C(=C/c3ccc(C(=O)O)cc3)SC2=S)cc1	-22.8%	12.6µM*	-35.3%	16.4%	?	50.1µM*
O=C(O)CC(NCc1ccco1)C(=O)OCCc1ccccc1 (centres undefined)	-5.7%	-3.6%	-8.2%	2.7%	-12.8%	0.6%
Cc1cccc2sc(N(Cc3cccnc3)C(=O)c3ccco3)nc12	11.9%	-4.6%	.	0.9%	-7.2%[60.1 µM]	-20.5%
CC(=O)N/C(=C\c1ccccc1)C(=O)OCC(=O)c1c(N)n(C)c(=O)n(C)c1=O	-7.1%	156.4%	-3.1%	.	-8.8%	7.7%
O=C1c2cccnc2C(=O)N1CO	-11.5%	4.2%	-5.8%	36.3%	-10.1%	-1.3%
COc1ccc(-c2cn3nc(SCC(=O)Nc4ccccc4F)ccc3n2)cc1	-16.1%	19.6%	.	0.1%	-5.8%[60.1 µM]	-9.7%
CCCN(CCC)CCCNC(=O)c1cn(CCOC)c(=O)c2c1c1ccccc1n2C	-15.6%	40.0%	3.3%	13.4%	12.3%	7.8%
Oc1cc2c(c(Cl)c1O)CCNCC2c1ccccc1 (centres undefined)	?	31.6µM*	-6.6%[11.6 µM]	?	11.0%[60.1 µM]	-8.7%
Cc1ccc(NC(=O)c2cc(-c3ccco3)nc3ccccc23)cc1S(=O)(=O)N1CCOCC1	?	15.8µM*	?	14.1µM*	-41.2%	-0.6%
COC(=O)CNC(=O)C1Nc2ccccc2C2C=CCC12 (centres undefined)	?	?	0.7%	.	-19.6%	-20.2%
CC1(C)Cc2c(sc(NC(=O)COc3cccc4ccccc34)c2C#N)C(C)(C)N1	?	?	-28.8%	22.4µM*	-15.2%	0.8%
O=C(CCc1nc2sc3c(c2c(=O)[nH]1)CCCC3)NCCc1ccc(Cl)cc1	-6.3%	.	-6.1%	.	.	.
CN(Cc1nc(-c2ccccc2)no1)C(=O)c1ccco1	-10.9%	16.5%	1.9%	22.7%	-1.0%	-9.9%
